# Measurements: PMC7862700, “An all-to-all approach to the identification of sequence-specific readers for epigenetic DNA modifications on cytosine”
# Experiments:
# Experiment in all cases: DAPPL (digital affinity profiling via proximity ligation, sequencing); 10 mM Tris-HCl pH 7.5, 50 mM NaCl, 1 mM DTT, 4% glycerol, room temperature, 30 min; GST-TFs on glutathione beads, 16-mer random dsDNA library, 0.1% formaldehyde crosslink after washing; high values mean tight binding
# Conditions in all cases: protein: recombinant; tags: N-terminal GST; dsDNA, one strand shown
# ERF = biological target: T1, ERF (Homo sapiens, UniProt P50548 1-548)
# T1 sequence: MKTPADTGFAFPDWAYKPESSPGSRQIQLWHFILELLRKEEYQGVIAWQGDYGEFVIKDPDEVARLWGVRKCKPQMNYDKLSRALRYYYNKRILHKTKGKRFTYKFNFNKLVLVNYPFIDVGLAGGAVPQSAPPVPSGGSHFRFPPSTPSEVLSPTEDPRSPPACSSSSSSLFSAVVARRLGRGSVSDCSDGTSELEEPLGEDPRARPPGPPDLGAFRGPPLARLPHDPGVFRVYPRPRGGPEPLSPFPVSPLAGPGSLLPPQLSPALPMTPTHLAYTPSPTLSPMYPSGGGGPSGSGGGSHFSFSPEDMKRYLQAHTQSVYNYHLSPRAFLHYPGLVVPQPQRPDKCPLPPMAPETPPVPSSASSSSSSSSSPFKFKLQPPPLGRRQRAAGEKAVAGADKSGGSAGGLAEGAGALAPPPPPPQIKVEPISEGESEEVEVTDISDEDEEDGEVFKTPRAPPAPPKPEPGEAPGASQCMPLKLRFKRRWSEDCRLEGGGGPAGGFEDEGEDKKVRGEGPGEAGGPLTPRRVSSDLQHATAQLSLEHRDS
# Procedure, shortened: (§1)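 Pools of DNA-barcoded human transcription factors, expressed in yeast as GST fusions on glutathione beads and combined with a tag-only sample, were incubated with 200 nmole of a 16-mer random double-stranded DNA library. Incubation took 30 min at room temperature in Tris/NaCl/DTT/glycerol buffer and was followed by washing, 0.1% formaldehyde crosslinking, proximity ligation (BsaI/T4 ligase, 1 h, 37 °C), PCR amplification and sequencing on an Illumina NextSeq500. Binding signal is the ratio of a hexamer's read frequency for a factor to its frequency for the tag-only sample.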
# ETV3L = biological target: T2, ETV3L (Homo sapiens, UniProt Q6ZN32 1-361)
# T2 sequence: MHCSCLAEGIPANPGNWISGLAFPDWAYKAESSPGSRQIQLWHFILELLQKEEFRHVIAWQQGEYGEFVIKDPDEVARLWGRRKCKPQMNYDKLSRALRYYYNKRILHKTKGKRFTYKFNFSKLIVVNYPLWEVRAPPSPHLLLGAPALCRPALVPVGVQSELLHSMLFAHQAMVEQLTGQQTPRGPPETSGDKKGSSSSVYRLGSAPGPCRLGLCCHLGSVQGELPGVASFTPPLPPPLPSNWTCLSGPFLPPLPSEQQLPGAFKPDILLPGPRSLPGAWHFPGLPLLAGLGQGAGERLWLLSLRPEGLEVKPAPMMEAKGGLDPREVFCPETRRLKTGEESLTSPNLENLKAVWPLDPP
# Procedure, shortened: as §1
# ETS2 = biological target: T3, ETS2 (Homo sapiens, UniProt P15036 1-469)
# T3 sequence: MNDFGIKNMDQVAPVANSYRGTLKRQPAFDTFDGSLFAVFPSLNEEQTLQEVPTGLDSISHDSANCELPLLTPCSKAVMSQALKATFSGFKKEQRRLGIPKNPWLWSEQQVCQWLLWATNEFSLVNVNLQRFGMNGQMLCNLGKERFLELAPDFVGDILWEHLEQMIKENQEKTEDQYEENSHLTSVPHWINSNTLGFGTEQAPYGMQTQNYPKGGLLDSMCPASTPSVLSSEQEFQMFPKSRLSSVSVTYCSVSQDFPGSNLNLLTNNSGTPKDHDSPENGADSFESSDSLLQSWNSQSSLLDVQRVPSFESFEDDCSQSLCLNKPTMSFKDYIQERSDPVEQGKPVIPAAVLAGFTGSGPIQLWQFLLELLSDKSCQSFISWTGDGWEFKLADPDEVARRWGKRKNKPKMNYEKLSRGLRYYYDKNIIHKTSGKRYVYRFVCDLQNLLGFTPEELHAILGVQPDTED
# Procedure, shortened: as §1
# SPDEF = biological target: T4, SPDEF (Homo sapiens, UniProt O95238 1-335)
# T4 sequence: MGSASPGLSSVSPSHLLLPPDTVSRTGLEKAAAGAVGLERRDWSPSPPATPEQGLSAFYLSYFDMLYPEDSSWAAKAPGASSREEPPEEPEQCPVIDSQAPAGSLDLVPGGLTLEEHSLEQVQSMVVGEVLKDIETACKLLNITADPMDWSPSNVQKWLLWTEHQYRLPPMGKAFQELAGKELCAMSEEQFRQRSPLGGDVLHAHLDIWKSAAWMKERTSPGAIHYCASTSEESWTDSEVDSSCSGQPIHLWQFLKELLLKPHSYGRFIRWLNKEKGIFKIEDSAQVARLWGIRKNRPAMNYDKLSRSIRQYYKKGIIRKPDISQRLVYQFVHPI
# Procedure, shortened: as §1
# ETV7 = biological target: T5, ETV7 (Homo sapiens, UniProt Q9Y603 1-341)
# T5 sequence: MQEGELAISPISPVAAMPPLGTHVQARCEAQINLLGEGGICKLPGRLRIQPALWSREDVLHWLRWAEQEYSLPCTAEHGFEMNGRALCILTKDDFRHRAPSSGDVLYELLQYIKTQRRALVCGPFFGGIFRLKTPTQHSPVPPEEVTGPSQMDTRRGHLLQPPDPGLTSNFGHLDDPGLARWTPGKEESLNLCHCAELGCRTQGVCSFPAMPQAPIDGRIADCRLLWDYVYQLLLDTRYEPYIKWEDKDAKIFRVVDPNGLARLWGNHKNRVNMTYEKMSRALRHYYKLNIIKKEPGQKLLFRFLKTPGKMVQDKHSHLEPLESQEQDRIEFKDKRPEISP
# Procedure, shortened: as §1
# ELF5 = biological target: T6, ELF5 (Homo sapiens, UniProt Q9UKW6-2 1-255)
# T6 sequence: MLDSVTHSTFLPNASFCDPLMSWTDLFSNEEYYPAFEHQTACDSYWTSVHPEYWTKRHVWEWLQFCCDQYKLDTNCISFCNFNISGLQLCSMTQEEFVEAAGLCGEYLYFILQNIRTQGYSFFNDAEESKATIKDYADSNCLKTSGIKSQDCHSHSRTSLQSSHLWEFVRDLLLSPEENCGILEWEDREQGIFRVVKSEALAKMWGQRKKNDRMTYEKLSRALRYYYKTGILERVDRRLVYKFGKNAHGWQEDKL
# Procedure, shortened: as §1
# ETV3 = biological target: T7, ETV3 (Homo sapiens, UniProt P41162-2 1-143)
# T7 sequence: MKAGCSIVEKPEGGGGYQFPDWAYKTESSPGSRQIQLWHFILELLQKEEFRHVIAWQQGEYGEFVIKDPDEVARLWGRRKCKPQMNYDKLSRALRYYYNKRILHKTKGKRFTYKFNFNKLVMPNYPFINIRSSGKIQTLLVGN
# Procedure, shortened: as §1
# ETV6 = ETV6 (Homo sapiens, UniProt P41212 1-452)
# ETV6, sequence (P41212 whole entry): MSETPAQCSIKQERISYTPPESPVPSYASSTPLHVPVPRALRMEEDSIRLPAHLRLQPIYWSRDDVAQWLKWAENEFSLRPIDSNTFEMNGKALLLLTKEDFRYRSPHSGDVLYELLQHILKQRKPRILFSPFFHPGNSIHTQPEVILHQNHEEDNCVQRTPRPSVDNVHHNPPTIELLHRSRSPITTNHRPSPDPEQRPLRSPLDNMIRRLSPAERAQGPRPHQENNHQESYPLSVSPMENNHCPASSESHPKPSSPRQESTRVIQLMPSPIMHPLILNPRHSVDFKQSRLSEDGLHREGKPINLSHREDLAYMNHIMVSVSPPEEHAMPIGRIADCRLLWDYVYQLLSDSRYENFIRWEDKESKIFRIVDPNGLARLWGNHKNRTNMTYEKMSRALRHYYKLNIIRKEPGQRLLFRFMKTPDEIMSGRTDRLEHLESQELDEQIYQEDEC
# Procedure, shortened: as §1
Sequence,binding signal (ERF),binding signal (ETV3L),binding signal (ETS2),binding signal (SPDEF),binding signal (ETV7),binding signal (ELF5),binding signal (ETV3),binding signal (ETV6)
TCACGA,"1.14 fold enrichment (6-mer frequency, TF over GST control)","1.04 fold enrichment (6-mer frequency, TF over GST control)","1.13 fold enrichment (6-mer frequency, TF over GST control)","1.17 fold enrichment (6-mer frequency, TF over GST control)","1.16 fold enrichment (6-mer frequency, TF over GST control)","1.03 fold enrichment (6-mer frequency, TF over GST control)","1.14 fold enrichment (6-mer frequency, TF over GST control)","1.16 fold enrichment (6-mer frequency, TF over GST control)"
TTTTCA,"1.24 fold enrichment (6-mer frequency, TF over GST control)","1.26 fold enrichment (6-mer frequency, TF over GST control)","1.14 fold enrichment (6-mer frequency, TF over GST control)","1.18 fold enrichment (6-mer frequency, TF over GST control)","1.26 fold enrichment (6-mer frequency, TF over GST control)","1.25 fold enrichment (6-mer frequency, TF over GST control)","1.31 fold enrichment (6-mer frequency, TF over GST control)","1.21 fold enrichment (6-mer frequency, TF over GST control)"
AACCTA,"1.03 fold enrichment (6-mer frequency, TF over GST control)","1.05 fold enrichment (6-mer frequency, TF over GST control)","1.11 fold enrichment (6-mer frequency, TF over GST control)","1.08 fold enrichment (6-mer frequency, TF over GST control)","1.03 fold enrichment (6-mer frequency, TF over GST control)","1.07 fold enrichment (6-mer frequency, TF over GST control)","1.07 fold enrichment (6-mer frequency, TF over GST control)","1.1 fold enrichment (6-mer frequency, TF over GST control)"
ACCTAC,"1.17 fold enrichment (6-mer frequency, TF over GST control)","1.26 fold enrichment (6-mer frequency, TF over GST control)","1.2 fold enrichment (6-mer frequency, TF over GST control)","1.17 fold enrichment (6-mer frequency, TF over GST control)","1.09 fold enrichment (6-mer frequency, TF over GST control)","1.29 fold enrichment (6-mer frequency, TF over GST control)","1.25 fold enrichment (6-mer frequency, TF over GST control)","1.32 fold enrichment (6-mer frequency, TF over GST control)"
TGTTCT,"1.39 fold enrichment (6-mer frequency, TF over GST control)","1.43 fold enrichment (6-mer frequency, TF over GST control)","1.18 fold enrichment (6-mer frequency, TF over GST control)","1.22 fold enrichment (6-mer frequency, TF over GST control)","1.22 fold enrichment (6-mer frequency, TF over GST control)","1.37 fold enrichment (6-mer frequency, TF over GST control)","1.27 fold enrichment (6-mer frequency, TF over GST control)","1.37 fold enrichment (6-mer frequency, TF over GST control)"
CTCTTC,"1.62 fold enrichment (6-mer frequency, TF over GST control)","1.89 fold enrichment (6-mer frequency, TF over GST control)","1.65 fold enrichment (6-mer frequency, TF over GST control)","1.59 fold enrichment (6-mer frequency, TF over GST control)","1.56 fold enrichment (6-mer frequency, TF over GST control)","2.07 fold enrichment (6-mer frequency, TF over GST control)","1.75 fold enrichment (6-mer frequency, TF over GST control)","1.84 fold enrichment (6-mer frequency, TF over GST control)"
ATAACA,"1.31 fold enrichment (6-mer frequency, TF over GST control)","1.28 fold enrichment (6-mer frequency, TF over GST control)","1.27 fold enrichment (6-mer frequency, TF over GST control)","1.21 fold enrichment (6-mer frequency, TF over GST control)","1.32 fold enrichment (6-mer frequency, TF over GST control)","1.28 fold enrichment (6-mer frequency, TF over GST control)","1.2 fold enrichment (6-mer frequency, TF over GST control)","1.26 fold enrichment (6-mer frequency, TF over GST control)"
TTGACA,"1.46 fold enrichment (6-mer frequency, TF over GST control)","1.37 fold enrichment (6-mer frequency, TF over GST control)","1.4 fold enrichment (6-mer frequency, TF over GST control)","1.3 fold enrichment (6-mer frequency, TF over GST control)","1.44 fold enrichment (6-mer frequency, TF over GST control)","1.29 fold enrichment (6-mer frequency, TF over GST control)","1.26 fold enrichment (6-mer frequency, TF over GST control)","1.32 fold enrichment (6-mer frequency, TF over GST control)"
TACTAC,"1.3 fold enrichment (6-mer frequency, TF over GST control)","1.41 fold enrichment (6-mer frequency, TF over GST control)","1.34 fold enrichment (6-mer frequency, TF over GST control)","1.34 fold enrichment (6-mer frequency, TF over GST control)","1.47 fold enrichment (6-mer frequency, TF over GST control)","1.36 fold enrichment (6-mer frequency, TF over GST control)","1.29 fold enrichment (6-mer frequency, TF over GST control)","1.38 fold enrichment (6-mer frequency, TF over GST control)"
